Reference: PubChem BioAssay (NCI)
About 79,000 compounds went through this panel and 15% of them were active in at least one assay; those are over-represented in the sample as a whole. Activity calls are given as the source filed them. Rule as the data show it: active = growth inhibition above about 70%; inactive = the rest.

What was measured:
[1] = NCI Yeast Anticancer Drug Screen. Data for the rad52 strain (AID 147);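 also: 0% = growth of vehicle-treated control cultures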; details: S. cerevisiae rad52 mutant growth inhibition, active compounds read high
In short: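 Screen used a yeast mutant impaired in DNA repair. After compound exposure, growth was measured. Values reflect inhibition compared with vehicle-treated cells.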

[2] = NCI Yeast Anticancer Drug Screen. Data for the wt1 strain (AID 149);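 also: 0% = growth of vehicle-treated wt1 cultures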; details: S. cerevisiae wt1 strain (SPY 50644) growth inhibition, active compounds read high
In short: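 wt1 strain grown with compound or vehicle; inhibition taken from the growth difference.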

[3] = NCI Yeast Anticancer Drug Screen. Data for the rad50EPP+ strain (AID 151);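 also: 0% = growth of vehicle-treated control cultures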; details: S. cerevisiae rad50 mutant strain, active compounds read high
In short: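 Exposing the rad50EPP+ strain to each compound, growth was compared with vehicle-only cultures to give inhibition.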

[4] = NCI Yeast Anticancer Drug Screen. Data for the mgt1 strain (AID 153); details: S. cerevisiae mgt1 mutant growth inhibition, active compounds read high
In short: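 Genetically defined yeast (mgt1) treated with compound; inhibition of growth expressed against vehicle-treated controls.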

[5] = NCI Yeast Anticancer Drug Screen. Data for the rad50 strain (AID 155);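 also: 0% = growth of vehicle-only cultures of the same strain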; details: S. cerevisiae rad50 strain growth inhibition, active compounds read high
In short: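 DNA repair mutant yeast, compound exposure, growth read-out; inhibition is taken relative to vehicle.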

[6] = NCI Yeast Anticancer Drug Screen. Data for the mec2-1 strain (AID 157); details: S. cerevisiae mec2-1 strain, active compounds read high
In short: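 Readout is yeast growth inhibition, normalised to vehicle-treated controls, in the mec2-1 strain exposed to compound.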

[7] = NCI Yeast Anticancer Drug Screen. Data for the rad14 strain (AID 159);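 also: 0% = growth of vehicle-treated control cultures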; details: S. cerevisiae rad14 strain growth inhibition, active compounds read high
In short: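 DNA repair-defective yeast, compound-exposed; % growth inhibition derived by comparison with vehicle-treated controls.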

[8] = NCI Yeast Anticancer Drug Screen. Data for the sgs1 mgt1 strain (AID 161);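 also: 0% = growth of cultures given vehicle only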; details: S. cerevisiae sgs1 mgt1 strain, active compounds read high
In short: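 Compounds are added to genetically altered yeast, and growth is compared with cultures given vehicle alone to give percent inhibition.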

[9] = NCI Yeast Anticancer Drug Screen. Data for the CLN2oe strain (AID 163);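 also: 0% = growth of vehicle-only control cultures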; details: S. cerevisiae CLN2oe strain, active compounds read high
In short: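 Values reflect how much compound exposure reduced yeast growth, referenced to vehicle-exposed cells. Assay organism is a strain with a defined genetic change affecting cell-cycle control.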

[10] = NCI Yeast Anticancer Drug Screen. Data for the cln2 rad14 strain (AID 165);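 also: 0% = growth equal to vehicle treated cultures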; details: S. cerevisiae cln2 rad14 strain, active compounds read high
In short: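 Relative to vehicle controls, growth inhibition of compound-treated cln2 rad14 yeast was recorded.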

[11] = NCI Yeast Anticancer Drug Screen. Data for the bub3 strain (AID 167); details: S. cerevisiae bub3 mutant strain, active compounds read high
In short: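 In this screen, a yeast mutant lacking normal mitotic checkpoint function is challenged with compound. Relative growth versus vehicle gives the inhibition value.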

[12] = NCI Yeast Anticancer Drug Screen. Data for the wt2 strain (AID 169);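 also: 0% = growth of vehicle-treated yeast cultures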; details: S. cerevisiae wt2 strain growth inhibition, active compounds read high
In short: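 Values express reduction in yeast growth under compound treatment, referenced to vehicle-treated cells.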

[13] = NCI Yeast Anticancer Drug Screen. Data for the mlh1 strain (AID 171);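 also: 0% = growth of vehicle-treated control cultures of the same strain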; details: S. cerevisiae mlh1 strain growth inhibition, active compounds read high
In short: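 Steps: expose the defined-mutant yeast strain to compound; expose a parallel culture to vehicle; measure growth; express compound effect as inhibition relative to the vehicle culture.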

[14] = NCI Yeast Anticancer Drug Screen. Data for the sgs1 strain (AID 173);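 also: 0% = growth of vehicle-only control cultures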; details: S. cerevisiae sgs1 mutant, active compounds read high
In short: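 Treat defined-mutant yeast with compound; measure growth; calculate inhibition relative to vehicle-treated cells.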

[15] = NCI Yeast Anticancer Drug Screen. Data for the mlh1 rad18 strain (AID 175); details: S. cerevisiae mlh1 rad18 strain growth inhibition, active compounds read high
In short: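 Test agents were incubated with a yeast strain of defined genotype (DNA damage repair defect). Inhibition of growth was derived by comparison with vehicle-exposed cultures.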

[16] = NCI Yeast Anticancer Drug Screen. Data for the rad18 strain (AID 177); details: S. cerevisiae rad18 mutant growth inhibition, active compounds read high
In short: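 A genetically defined yeast mutant impaired in DNA damage repair was treated with test compounds, then its growth was measured against cultures receiving vehicle alone.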

[17] = at 5.0 µM (retest, dose inferred, filed as 0.5)
[18] = at 50.0 µM (retest, dose inferred, filed as 5.0)

Measured: growth inhibition

NCCOc1ccc(/C(=C(/Cl)c2ccccc2)c2ccccc2)cc1
inactive: [1]; at 1.2 µM -10% | [1]; at 3.7 µM -15% | [1]; at 11.0 µM 23% | [2]; at 1.2 µM 1% | [2]; at 3.7 µM -4% | [2]; at 11.0 µM 5% | [3]; at 1.2 µM 0% | [3]; at 3.7 µM 9% | [3]; at 11.0 µM 15% | [4]; at 1.2 µM -6% | [4]; at 3.7 µM -7% | [4]; at 11.0 µM 13% | [5]; at 1.2 µM -3% | [5]; at 3.7 µM 3% | [5]; [17] 17% | [5]; at 11.0 µM 39% | [6]; at 1.2 µM -5% | [6]; at 3.7 µM -17% | [6]; [17] 7% | [6]; at 11.0 µM 11% | [7]; at 1.2 µM -16% | [7]; at 3.7 µM -18% | [8]; [17] 7% | [9]; at 1.2 µM 18% | [9]; at 3.7 µM 12% | [9]; at 11.0 µM 36% | [10]; [17] 37% | [11]; at 1.2 µM 0% | [11]; at 3.7 µM -35% | [11]; [17] -11% | [11]; at 11.0 µM 14% | [12]; at 1.2 µM -4% | [12]; at 3.7 µM 0% | [12]; at 11.0 µM 2% | [13]; at 1.2 µM 18% | [13]; at 3.7 µM 10% | [13]; at 11.0 µM 34% | [14]; at 1.2 µM 26% | [14]; at 3.7 µM 23% | [14]; at 11.0 µM 55% | [15]; [17] -1% | [16]; at 1.2 µM 16% | [16]; at 3.7 µM 29% | [16]; at 11.0 µM 30%
active: [1]; at 33.0 µM 98% | [1]; at 100.0 µM 96% | [2]; at 33.0 µM 98% | [2]; at 100.0 µM 97% | [3]; at 33.0 µM 97% | [3]; at 100.0 µM 96% | [4]; at 33.0 µM 98% | [4]; at 100.0 µM 96% | [5]; at 33.0 µM 99% | [5]; [18] 98% | [5]; at 50.0 µM 85.5% | [5]; at 100.0 µM 96% | [6]; at 33.0 µM 98% | [6]; [18] 99% | [6]; at 50.0 µM 93.8% | [6]; at 100.0 µM 97% | [7]; at 11.0 µM 72% | [7]; at 33.0 µM 98% | [7]; at 100.0 µM 96% | [8]; [18] 98% | [8]; at 50.0 µM 92.7% | [9]; at 33.0 µM 98% | [9]; at 100.0 µM 96% | [10]; [18] 98% | [10]; at 50.0 µM 92.2% | [11]; at 33.0 µM 99% | [11]; [18] 98% | [11]; at 50.0 µM 91.8% | [11]; at 100.0 µM 96% | [12]; at 33.0 µM 98% | [12]; at 100.0 µM 97% | [13]; at 33.0 µM 99% | [13]; at 100.0 µM 97% | [14]; at 33.0 µM 99% | [14]; at 100.0 µM 97% | [15]; [18] 98% | [15]; at 50.0 µM 88.7% | [16]; at 33.0 µM 99% | [16]; at 100.0 µM 97%

CC(C)(N=Nc1ccc(Cl)cc1)[N+](=O)[O-]
inactive: [1]; at 1.2 µM 17% | [1]; at 3.7 µM 27% | [2]; at 1.2 µM 10% | [2]; at 3.7 µM 12% | [2]; at 11.0 µM 68% | [3]; at 1.2 µM 13% | [3]; at 3.7 µM 17% | [3]; at 11.0 µM 60% | [4]; at 1.2 µM 12% | [4]; at 3.7 µM 22% | [5]; at 1.2 µM 15% | [5]; at 3.7 µM 35% | [5]; [17] 47% | [6]; at 1.2 µM -1% | [6]; at 3.7 µM 9% | [6]; [17] 28% | [6]; at 11.0 µM 64% | [7]; at 1.2 µM 16% | [7]; at 3.7 µM 21% | [8]; [17] 35% | [9]; at 1.2 µM 14% | [9]; at 3.7 µM 19% | [10]; [17] -1% | [11]; at 1.2 µM 19% | [11]; at 3.7 µM 18% | [11]; [17] 27% | [12]; at 1.2 µM 12% | [12]; at 3.7 µM 15% | [13]; at 1.2 µM 3% | [13]; at 3.7 µM 11% | [14]; at 1.2 µM 11% | [14]; at 3.7 µM 19% | [15]; [17] 47% | [16]; at 1.2 µM 15% | [16]; at 3.7 µM 23%
active: [1]; at 11.0 µM 90% | [1]; at 33.0 µM 97% | [1]; at 100.0 µM 97% | [2]; at 33.0 µM 98% | [2]; at 100.0 µM 98% | [3]; at 33.0 µM 90% | [3]; at 100.0 µM 96% | [4]; at 11.0 µM 79% | [4]; at 33.0 µM 98% | [4]; at 100.0 µM 99% | [5]; at 11.0 µM 93% | [5]; at 33.0 µM 98% | [5]; [18] 98% | [5]; at 50.0 µM 99% | [5]; at 100.0 µM 98% | [6]; at 33.0 µM 98% | [6]; [18] 99% | [6]; at 50.0 µM 98.9% | [6]; at 100.0 µM 98% | [7]; at 11.0 µM 76% | [7]; at 33.0 µM 97% | [7]; at 100.0 µM 97% | [8]; [18] 98% | [8]; at 50.0 µM 98.7% | [9]; at 11.0 µM 83% | [9]; at 33.0 µM 97% | [9]; at 100.0 µM 98% | [10]; [18] 98% | [10]; at 50.0 µM 98.5% | [11]; at 11.0 µM 82% | [11]; at 33.0 µM 97% | [11]; [18] 99% | [11]; at 50.0 µM 99% | [11]; at 100.0 µM 98% | [12]; at 11.0 µM 88% | [12]; at 33.0 µM 98% | [12]; at 100.0 µM 98% | [13]; at 11.0 µM 77% | [13]; at 33.0 µM 98% | [13]; at 100.0 µM 99% | [14]; at 11.0 µM 95% | [14]; at 33.0 µM 98% | [14]; at 100.0 µM 98% | [15]; [18] 98% | [15]; at 50.0 µM 98.7% | [16]; at 11.0 µM 94% | [16]; at 33.0 µM 98% | [16]; at 100.0 µM 96%

c1ccc2c(c1)N=C1CCCC3CCCC123 (stereo unspecified)
inactive: [1]; at 1.2 µM 3% | [1]; at 3.7 µM 4% | [1]; at 11.0 µM 11% | [1]; at 33.0 µM 56% | [2]; at 1.2 µM -2% | [2]; at 3.7 µM 2% | [2]; at 11.0 µM 7% | [2]; at 33.0 µM -1% | [3]; at 1.2 µM -9% | [3]; at 3.7 µM -14% | [3]; at 11.0 µM -11% | [3]; at 33.0 µM 5% | [3]; at 100.0 µM 68% | [4]; at 1.2 µM 1% | [4]; at 3.7 µM 1% | [4]; at 11.0 µM 6% | [4]; at 33.0 µM 21% | [5]; at 1.2 µM -2% | [5]; at 3.7 µM 2% | [5]; [17] -161% | [5]; at 11.0 µM 11% | [5]; at 33.0 µM 32% | [5]; [18] 63% | [6]; at 1.2 µM -2% | [6]; at 3.7 µM 1% | [6]; [17] -46% | [6]; at 11.0 µM -15% | [6]; at 33.0 µM 25% | [6]; [18] 65% | [7]; at 1.2 µM -3% | [7]; at 3.7 µM -7% | [7]; at 11.0 µM 3% | [7]; at 33.0 µM 3% | [8]; [17] -57% | [8]; [18] 60% | [9]; at 1.2 µM -3% | [9]; at 3.7 µM -1% | [9]; at 11.0 µM 4% | [9]; at 33.0 µM 15% | [10]; [17] -67% | [10]; [18] -26% | [10]; at 50.0 µM 23.6% | [11]; at 1.2 µM -2% | [11]; at 3.7 µM 10% | [11]; [17] -50% | [11]; at 11.0 µM 22% | [11]; at 33.0 µM 61% | [11]; [18] 61%
active: [1]; at 100.0 µM 98% | [2]; at 100.0 µM 97% | [4]; at 100.0 µM 98% | [5]; at 50.0 µM 91% | [5]; at 100.0 µM 98% | [6]; at 50.0 µM 89.6% | [6]; at 100.0 µM 99% | [7]; at 100.0 µM 97% | [8]; at 50.0 µM 83.7% | [9]; at 100.0 µM 98% | [11]; at 50.0 µM 91.4% | [11]; at 100.0 µM 98%
